Values joined by “and” are separate entries in the source; they are usually repeats but may differ in a detail not shown here. Equal entries are not always repeated. Records with an inconclusive call do not appear. Active and inactive are the calls of the source. Unless noted, calls follow the shape of the dose curve; as a rule, active = well fitted curve in the direction sought with a large enough effect; inconclusive = small, poorly fitted or top-dose-only effect, or another doubt; inactive = no such curve, though single readings can be large; an effect the other way counts as inactive or inconclusive.
Experiments:
[1] = MultiTox-Fluor Cytotoxicity Assay - LYMP1-002 - Live Cells (AID 955); conditions: LYMP1-002 lymphoblastoid live-cell protease fluorescence viability; series mostly up to 46.1 µM;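 also: cells exposed to compound for 16 hours; % is scaled to controls: 0 for no effect and ±100 for the full control effect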
Method in brief: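 LYMP1-002 lymphoblastoid cells; 2500 cells/well; 16 hr compound exposure, 37 C; MultiTox-Fluor reagent 60 min RT; live-cell fluorescence Ex/Em=405/510; qHTS concentration-response, Hill-equation AC50; tetraoctylammonium bromide positive control.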

[2] = Cell Viability - LYMP2-024 (AID 988); conditions: LYMP2-024 lymphoblastoid cell viability; series mostly up to 92.2 µM; also: nearly all actives have a fitted effect of over 60% in size; also: potency is read from the fitted curve at half-maximal effect;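 as to activity change, negative = cytotoxicity: plate controls were DMSO only for no effect and 92 µM tetraoctylammonium bromide for full effect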
Method in brief: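 ATP-based luminescence (CellTiter-Glo, 30 min RT) after 24 h compound exposure at 37 C of 2500 lymphoblastoid cells/well; decrease in ATP taken as cytotoxicity. qHTS concentration-response fitted to standard Hill equation for AC50.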

[3] = target: Estrogen receptor (Homo sapiens) (UniProt P03372); experiment: qHTS assay for small molecule agonists of estrogen receptor alpha signaling (AID 588514; calls by dose curve;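 also: 0% = vehicle only and 100% = reference agonist; nearly all actives have a fitted effect of over 70% in size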); conditions: ER-alpha-UAS-bla HEK293, beta-lactamase ratio, 18 h; series mostly up to 76.8 µM
Method in brief: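 Read-out: CCF4 fluorescence from a beta-lactamase reporter in ER-alpha-UAS-bla HEK 293 cells after 18 hrs of compound exposure at 37 C. Normalized to 20 nM 17-beta-estradiol (100%) and DMSO (0%).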

[4] = qHTS assay for small molecule antagonists of peroxisome proliferator-activated receptor delta signaling (AID 588535); conditions: HEK293T PPARd-UAS-bla, beta-lactamase FRET ratio, 18 h; 460 nm channel;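 also: cells co-treated with a PPAR-delta agonist as stimulator during compound exposure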
Method in brief: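 Compounds tested in titration on PPAR-delta-UAS-bla HEK293T cells grown in charcoal/dextran-stripped serum (2%); beta-lactamase activity read via CCF4 emission at 460 and 530 nm.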

[5] = target: Vitamin D3 receptor (Homo sapiens) (UniProt P11473); experiment: qHTS assay for small molecule antagonists of vitamin D receptor signaling (AID 588541; calls by dose curve;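 also: receptor activated by calcitriol during compound treatment; % is scaled to controls: 0 for no effect and ±100 for the full control effect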); conditions: HEK293T VDR-UAS-bla, beta-lactamase ratio, antagonist mode; series mostly up to 76.7 µM
Method in brief: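 VDR-UAS-bla HEK293T cells (2000/well, 2% charcoal-stripped FBS) were treated with titrated compounds plus 1-alpha,25-dihydroxyvitamin D3 (50 nM or 3 nM final) for 16 h at 37 C. CCF4 beta-lactamase fluorescence was read; Hill fits gave IC50.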

[6] = target: Retinoic acid receptor RXR-alpha (Homo sapiens) (UniProt P19793); experiment: qHTS assay for small molecule agonists of retinoid X receptor alpha signaling (AID 588544; calls by dose curve;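 also: 0% = DMSO basal wells and 100% = reference agonist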); conditions: HEK293T RXRa-UAS-bla, beta-lactamase reporter, 18 h; series mostly up to 76.7 µM
[7] = target: Mitogen-activated protein kinase 10 (Mus musculus) (UniProt Q61831); experiment: JNK3 AlphaScreen Assay (AID 530; active = well fitted curve in either direction with a large enough effect, not every such curve was filed as active;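 also: kinase came from lysate of stimulated human HepG2 cells; signal reports phosphorylation of biotinylated GST-cJun 1-79 at Ser73 with 10 µM ATP; % is scaled to controls: 0 for no effect and ±100 for the full control effect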); conditions: JNK3 lysate, c-Jun phosphorylation; series mostly up to 11.4 µM
Method in brief: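 Biotinylated GST-cJun(1-79) served as substrate for JNK3 in HepG2 lysates stimulated with IL-1beta and TNF-alpha. ATP was 10 uM final, pH 7.6. Ser73 phosphorylation was quantified by AlphaScreen (680 nm excitation).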

[8] = Cell Viability - LYMP2-011 (AID 969); conditions: LYMP2-011 lymphoblastoid cells viability; series mostly up to 92.2 µM;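 also: cells exposed to compound for 24 hours; 0% = DMSO only and full inhibition = 92 µM tetraoctylammonium bromide; nearly all actives have a fitted effect of over 60% in size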
Method in brief: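 Luminescent ATP read-out (CellTiter-Glo, 30 min RT) after 24 hr compound exposure at 37 C in human lymphoblastoid cells, 2500 cells/well. Decreasing ATP indicates cytotoxicity; AC50 from standard Hill fit.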

[9] = Cell Viability - LYMP2-013 (AID 970); conditions: LYMP2-013 lymphoblastoid cells viability; series mostly up to 92.2 µM; also: nearly all actives have a fitted effect of over 55% in size; also: potency is read from the fitted curve at half-maximal effect
Method in brief: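 CellTiter-Glo luminescence (cellular ATP) read after 30 min at RT. Cells: human lymphoblastoid line, 2500/well, 24 hr compound exposure at 37 C. Tetraoctylammonium bromide positive control; AC50 via standard Hill fit of qHTS titrations.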

[10] = Cell Viability - LYMP2-019 (AID 973); conditions: LYMP2-019 lymphoblastoid cell line viability; series mostly up to 92.2 µM; also: nearly all actives have a fitted effect of over 55% in size; also: potency is read from the fitted curve at half-maximal effect;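 as to activity change, negative = cytotoxicity: 0% = DMSO alone and full effect = 92 µM tetraoctylammonium bromide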
Method in brief: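 qHTS, 1536-well; 2500 cells/well; 5 hr pre-incubation, 24 hr compound exposure, 37 C; CellTiter-Glo added, 30 min RT; luminescence read; AC50 via standard Hill equation.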

[11] = Cell Viability - LYMP2-023 (AID 975); conditions: LYMP2-023 lymphoblastoid cell viability; series mostly up to 92.2 µM;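 also: cells exposed to compound for 24 hours at 37 °C; nearly all actives have a fitted effect of over 55% in size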; also: potency is read from the fitted curve at half-maximal effect;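 as to activity change, negative = cytotoxicity: cellular ATP measured by luciferase luminescence as viability proxy; plate controls were DMSO only for no effect and 92 µM tetraoctylammonium bromide control for full effect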
Method in brief: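 CellTiter-Glo luminescence after 30 min at room temperature; decrease in intracellular ATP reflects toxicity. Cells: human lymphoblastoid line, 2500/well, 24 hr compound exposure at 37 C. AC50 fitted to standard Hill equation from concentration-response.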

[12] = Cell Viability - LYMP2-007 (AID 979); conditions: LYMP2-007 lymphoblastoid cell viability; series mostly up to 92.2 µM;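 also: cells exposed to compound for 24 h before reading; nearly all actives have a fitted effect of over 60% in size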; also: potency is read from the fitted curve at half-maximal effect;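 as to activity change, negative = cytotoxicity: 0% = DMSO only and the negative end = 92 µM tetraoctylammonium bromide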
Method in brief: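 qHTS cytotoxicity: 2500 cells/well, 5 hr 37 C settle, compound 24 hr 37 C, CellTiter-Glo 30 min RT, luminescence. Decrease in ATP = toxicity. AC50 by standard Hill equation; tetraoctylammonium bromide positive control.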

[13] = Cell Viability - LYMP2-012 (AID 982); conditions: LYMP2-012 lymphoblastoid cell viability qHTS; series mostly up to 92.2 µM;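 also: cellular ATP by luciferase luminescence where a drop means cytotoxicity; cells exposed to compound for one day before reading; nearly all actives have a fitted effect of over 55% in size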; also: potency is read from the fitted curve at half-maximal effect;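 as to activity change, negative = cytotoxicity: 0% = DMSO only and full loss = 92 µM tetraoctylammonium bromide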
[14] = target: Peroxisome proliferator-activated receptor gamma (Homo sapiens) (UniProt P37231); experiment: qHTS assay for small molecule antagonists of peroxisome proliferator-activated receptor gamma signaling (AID 588537; active = well fitted inhibition curve with a large enough effect in the signal ratio, with a control signal flat, not every such curve was filed as active; the % refers to the signal ratio;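 also: reporter cells co-stimulated with 50 nM rosiglitazone agonist during compound treatment; % of control where 0% means no effect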); conditions: HEK293 PPARg-UAS-bla, beta-lactamase ratio, antagonist mode; series mostly up to 76.8 µM
Method in brief: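 HEK293 cells, PPAR-gamma-UAS-bla, 3000/well. Pre-incubation 6-6.5 h, 37 C. Compound titration with rosiglitazone 50 nM final, 16 h. CCF4 dye, 2 h RT, dual-emission fluorescence.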

[15] = Cell Viability - SH-SY5Y (AID 544); conditions: SH-SY5Y neuroblastoma cell viability; viability change, negative = cytotoxic: at 92.2 µM (top of the series)
Method in brief: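 SH-SY5Y, 1500 cells/well, 5 hr pre-incubation 37 °C; cpd 40 hr 37 °C; CellTiter-Glo 20 min RT; luminescence (ATP) read. qHTS concentration-response, Hill fit → AC50. Tamoxifen, doxorubicin as positive controls.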

[16] = target: Glucocorticoid receptor (Homo sapiens) (UniProt P04150); experiment: qHTS assay for small molecule agonists of glucocorticoid receptor signaling (AID 588532; active = well fitted curve in the direction sought with a large enough effect in the signal ratio, with a control signal flat; the % refers to the signal ratio;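 also: 100% = dexamethasone at 0.1 µM and 0% = DMSO only wells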); conditions: HeLa MMTV-bla, beta-lactamase ratio, agonist, 18 h; stronger effect = higher value; percent of dexamethasone control, DMSO zero
Method in brief: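 MMTV-bla HeLa, beta-lactamase reporter; medium with 1% charcoal/dextran-stripped FBS; cpds up to 92 uM, 18 h, 37 C; CCF4 readout 460/530 nm; Hill fit → EC50, efficacy vs 0.1 uM dexamethasone = 100%.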

[17] = target: Glucocorticoid receptor (Homo sapiens) (UniProt P04150); experiment: qHTS assay for small molecule antagonists of glucocorticoid receptor signaling (AID 588533; active = well fitted inhibition curve with a large enough effect in the signal ratio, with a control signal flat, not every such curve was filed as active; the % refers to the signal ratio;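 also: cells stimulated with 2 nM dexamethasone as agonist; % is scaled to controls: 0 for no effect and ±100 for the full control effect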); conditions: HeLa MMTV-bla, GRE beta-lactamase ratio, antagonist mode, 18 h; series mostly up to 76.8 µM
Method in brief: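 Antagonist-mode qHTS: compound titrations added to GRE-bla HeLa cells, then dexamethasone 2 nM final; 18 h, 37 C. CCF4 FRET fluorescence normalized to dexamethasone and DMSO; IC50 from Hill fit.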

[18] = Cell Viability - NIH 3T3 (AID 541); conditions: NIH 3T3 cell viability, qHTS; activity change, negative = cytotoxicity: at 92.2 µM (top of the series);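 also: cells exposed to compound for 40 hours; nearly all actives have a fitted effect of over 25% in size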; also: potency is read from the fitted curve at half-maximal effect;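 as to activity change, negative = cytotoxicity: plate controls were DMSO alone for no effect and tamoxifen positive control for full effect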
Method in brief: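 qHTS format; 40 hr compound exposure, 37 °C; CellTiter-Glo luminescence (cellular ATP) read-out after 20 min at RT. Decrease in ATP = cytotoxicity; AC50 from standard Hill fit.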

[19] = target: Bile acid receptor (Homo sapiens) (UniProt Q96RI1); experiment: qHTS assay for small molecule antagonists of farnesoid X receptor signaling (AID 588526; calls by dose curve; also: % is scaled to controls: 0 for no effect and ±100 for the full control effect); conditions: HEK293T FXR-UAS-bla, beta-lactamase ratio, antagonist mode; series mostly up to 76.7 µM
Method in brief: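 Concentration-response titrations were fitted to the Hill equation for half-maximal inhibition and maximal response, with data normalised to 50 uM chenodeoxycholic acid and DMSO control wells. Cells: FXR-UAS-bla HEK293T, dialyzed FBS.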

[20] = qHTS assay to identify small molecules that stimulate interleukin-8 (IL-8) secretion (AID 651758; active = well fitted activation curve with a large enough effect in the signal ratio; the % refers to the signal ratio; also: potency is read from the fitted curve at half-maximal effect; as to activation: 0% is about no effect); conditions: HTRF ratio (665/615); series mostly up to 92.2 µM
Method in brief: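 Quantitative HTS in THP-1 monocytic cells at 2000 cells per well, with 16 hrs compound incubation at 37 C. IL-8 in the medium was then quantified by HTRF immunoassay, read after 1-3 hrs at room temperature.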

Glucocorticoid receptor (Homo sapiens), sequence (P04150 whole entry, looked up): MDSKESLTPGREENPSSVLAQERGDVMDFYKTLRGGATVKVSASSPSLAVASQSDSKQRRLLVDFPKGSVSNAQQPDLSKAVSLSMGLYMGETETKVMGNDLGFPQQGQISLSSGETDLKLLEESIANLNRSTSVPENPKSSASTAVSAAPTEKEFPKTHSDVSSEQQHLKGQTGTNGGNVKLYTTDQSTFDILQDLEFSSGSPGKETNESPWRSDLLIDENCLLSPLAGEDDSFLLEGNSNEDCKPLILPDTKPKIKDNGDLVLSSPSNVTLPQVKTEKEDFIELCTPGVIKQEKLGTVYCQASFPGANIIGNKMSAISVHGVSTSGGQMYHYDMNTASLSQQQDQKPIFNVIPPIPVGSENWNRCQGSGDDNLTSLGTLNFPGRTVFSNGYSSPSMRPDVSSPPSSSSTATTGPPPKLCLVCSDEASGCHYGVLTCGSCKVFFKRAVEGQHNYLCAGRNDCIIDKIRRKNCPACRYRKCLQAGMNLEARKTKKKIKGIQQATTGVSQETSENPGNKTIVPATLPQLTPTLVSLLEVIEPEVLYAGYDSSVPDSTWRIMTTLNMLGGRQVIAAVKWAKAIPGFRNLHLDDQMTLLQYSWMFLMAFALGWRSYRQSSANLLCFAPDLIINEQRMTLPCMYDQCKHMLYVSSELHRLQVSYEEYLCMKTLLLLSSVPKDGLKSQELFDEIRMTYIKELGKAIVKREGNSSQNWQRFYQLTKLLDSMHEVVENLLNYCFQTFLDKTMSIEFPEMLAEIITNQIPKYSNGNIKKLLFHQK
Estrogen receptor (Homo sapiens), sequence (P03372 whole entry, looked up): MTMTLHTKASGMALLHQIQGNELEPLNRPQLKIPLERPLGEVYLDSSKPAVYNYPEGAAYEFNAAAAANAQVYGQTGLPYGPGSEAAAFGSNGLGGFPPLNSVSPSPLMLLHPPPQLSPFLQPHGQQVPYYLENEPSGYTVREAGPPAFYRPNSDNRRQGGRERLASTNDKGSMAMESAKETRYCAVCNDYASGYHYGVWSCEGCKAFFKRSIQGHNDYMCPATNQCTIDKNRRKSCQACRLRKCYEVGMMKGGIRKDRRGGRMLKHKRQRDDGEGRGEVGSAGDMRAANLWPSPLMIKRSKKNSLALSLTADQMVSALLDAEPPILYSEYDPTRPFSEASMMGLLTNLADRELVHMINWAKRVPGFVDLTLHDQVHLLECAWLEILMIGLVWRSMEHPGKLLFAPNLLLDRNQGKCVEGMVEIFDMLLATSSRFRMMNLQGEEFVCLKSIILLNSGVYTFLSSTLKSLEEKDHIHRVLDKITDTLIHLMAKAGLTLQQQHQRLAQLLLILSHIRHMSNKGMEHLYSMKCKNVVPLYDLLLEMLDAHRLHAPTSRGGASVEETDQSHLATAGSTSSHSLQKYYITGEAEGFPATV
Retinoic acid receptor RXR-alpha (Homo sapiens), sequence (P19793 whole entry, looked up): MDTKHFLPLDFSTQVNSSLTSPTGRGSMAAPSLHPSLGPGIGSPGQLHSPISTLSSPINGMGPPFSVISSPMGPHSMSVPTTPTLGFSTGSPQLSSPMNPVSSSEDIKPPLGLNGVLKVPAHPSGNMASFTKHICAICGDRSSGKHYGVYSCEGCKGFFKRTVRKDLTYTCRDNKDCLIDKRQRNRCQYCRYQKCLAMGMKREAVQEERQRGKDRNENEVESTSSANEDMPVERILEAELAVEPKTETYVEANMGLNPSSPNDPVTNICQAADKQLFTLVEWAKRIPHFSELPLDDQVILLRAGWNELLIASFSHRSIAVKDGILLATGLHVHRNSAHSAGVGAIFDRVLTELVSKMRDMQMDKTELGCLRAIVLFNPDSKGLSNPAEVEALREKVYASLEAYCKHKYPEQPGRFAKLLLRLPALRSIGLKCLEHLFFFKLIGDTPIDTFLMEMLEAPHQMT
Vitamin D3 receptor (Homo sapiens), sequence (P11473 whole entry, looked up): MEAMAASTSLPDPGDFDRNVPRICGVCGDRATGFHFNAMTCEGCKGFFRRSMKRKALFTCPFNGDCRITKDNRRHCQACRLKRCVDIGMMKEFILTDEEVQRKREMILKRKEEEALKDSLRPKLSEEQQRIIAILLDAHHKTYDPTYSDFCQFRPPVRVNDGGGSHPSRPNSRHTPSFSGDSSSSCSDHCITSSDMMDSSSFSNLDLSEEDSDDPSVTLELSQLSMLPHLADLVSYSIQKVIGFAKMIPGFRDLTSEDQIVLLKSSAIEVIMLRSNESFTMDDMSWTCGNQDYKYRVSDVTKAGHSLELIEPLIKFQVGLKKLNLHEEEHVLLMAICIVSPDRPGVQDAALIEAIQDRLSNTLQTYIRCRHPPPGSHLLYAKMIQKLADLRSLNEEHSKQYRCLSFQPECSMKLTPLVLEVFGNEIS
Bile acid receptor (Homo sapiens), sequence (Q96RI1 whole entry, looked up): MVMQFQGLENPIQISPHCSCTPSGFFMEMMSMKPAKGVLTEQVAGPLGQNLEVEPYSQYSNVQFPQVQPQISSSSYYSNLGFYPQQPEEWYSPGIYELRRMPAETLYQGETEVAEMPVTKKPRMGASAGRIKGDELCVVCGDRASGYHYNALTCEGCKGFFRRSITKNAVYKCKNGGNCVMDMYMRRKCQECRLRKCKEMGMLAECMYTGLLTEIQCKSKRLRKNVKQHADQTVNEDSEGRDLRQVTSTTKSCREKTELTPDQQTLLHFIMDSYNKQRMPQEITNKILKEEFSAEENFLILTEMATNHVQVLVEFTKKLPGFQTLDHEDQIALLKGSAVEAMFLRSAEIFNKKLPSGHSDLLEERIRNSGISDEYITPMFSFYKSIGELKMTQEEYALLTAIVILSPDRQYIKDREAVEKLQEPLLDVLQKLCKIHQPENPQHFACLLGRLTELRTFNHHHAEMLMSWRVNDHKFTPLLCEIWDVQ
Peroxisome proliferator-activated receptor gamma (Homo sapiens), sequence (P37231 whole entry, looked up): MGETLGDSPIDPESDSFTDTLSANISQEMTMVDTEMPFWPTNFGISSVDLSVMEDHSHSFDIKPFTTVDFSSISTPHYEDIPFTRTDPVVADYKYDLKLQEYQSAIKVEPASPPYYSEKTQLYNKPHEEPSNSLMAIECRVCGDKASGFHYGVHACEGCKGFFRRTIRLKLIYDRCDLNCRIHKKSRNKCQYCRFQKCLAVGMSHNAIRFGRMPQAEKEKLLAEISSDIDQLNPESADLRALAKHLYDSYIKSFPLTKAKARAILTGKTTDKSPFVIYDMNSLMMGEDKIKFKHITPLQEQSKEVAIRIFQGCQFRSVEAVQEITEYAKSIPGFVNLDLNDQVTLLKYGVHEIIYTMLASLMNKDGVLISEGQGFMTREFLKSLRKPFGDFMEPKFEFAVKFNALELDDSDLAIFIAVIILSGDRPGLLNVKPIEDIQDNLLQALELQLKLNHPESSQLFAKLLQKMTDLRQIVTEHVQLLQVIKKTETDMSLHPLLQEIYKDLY

O=[N+]([O-])c1cc(N(CCO)CCO)ccc1NCCO
25% and 8.06%: max response [4]
inactive: outcome [1] | Potency [2] | Potency [3] | Potency [5] | Potency [6]

S=C(NC1CCCCC1)NC1CCCCC1
-15.4%: max response [4]
inactive: Potency [7] | Potency [8] | Potency [9] | Potency [10] | Potency [11] | Potency [12] | Potency [13] | Potency [3] | Potency [14] | Potency [5] | Potency [6]

C=C(C#N)C(=O)OCC
inactive: Potency [7] | Potency [15] | Potency [9] | Potency [12] | activation [16] -0.945% | Potency [17]
-32.1%: max response [4]

Cc1ccc(O)c(N)c1
active: activity change, negative = cytotoxicity [18] -124% | Potency [12] 50.1 µM | Potency [2] 39.8 µM
inactive: Potency [7] | outcome [1] | Potency [3] | Potency [19] | activation [16] 4.97%
-35.8%: max response [4]

CCOc1ccc2nc(N)sc2c1
inactive: Potency [7] | outcome [1] | Potency [8] | Potency [9] | Potency [11] | Potency [13] | Potency [3] | activation [16] -9.89% | Potency [17] | Potency [6]

Brc1cc(Br)c(Oc2cc(Br)c(Br)cc2Br)cc1Br
inactive: activity change, negative = cytotoxicity [18] -6.22% | Potency [15] | outcome [1] | Potency [8] | Potency [9] | Potency [2] | Potency [5]

O=C(O)c1ccc([N+](=O)[O-])cc1
8.52%: max response [4]
inactive: Potency [7] | Potency [15] | Potency [8] | Potency [9] | Potency [10] | Potency [11] | Potency [13] | Potency [2] | Potency [19] | Potency [17] | Potency [5] | Potency [6]

Nc1ccccc1O
17.2%: max response [4]
active: activity change, negative = cytotoxicity [18] -130% | Potency [20] 66.8 µM
inactive: Potency [7] | Potency [9] | Potency [10] | Potency [12] | Potency [13] | Potency [2] | Potency [3] | activation [16] 7.62% | Potency [5] | Potency [6]

Cc1cc(-c2ccc(N=Nc3cc(S(=O)(=O)O)c4ccccc4c3N)c(C)c2)ccc1N=Nc1cc(S(=O)(=O)O)c2ccccc2c1N
inactive: outcome [1] | Potency [3]
-39.2%: max response [4]

O=C=Nc1ccc(Cl)c(Cl)c1
inactive: Potency [3] | Potency [5]

O=C1OC(=O)c2ccccc21
inactive: Potency [7] | outcome [1] | Potency [9] | Potency [11] | Potency [13] | Potency [2] | Potency [3] | Potency [19] | Potency [17] | Potency [5] | Potency [6]
-31.3%: max response [4]

CC(C)(C)C(=O)C1C(=O)c2ccccc2C1=O
inactive: Potency [8] | Potency [11] | Potency [12] | Potency [2] | Potency [3] | Potency [20]
active: Potency [18] 12.6 µM

O=C1c2ccccc2C(=O)C1(O)O
inactive: Potency [7] | outcome [1] | Potency [8] | Potency [12] | Potency [3] | Potency [5] | Potency [6]

CC/C=C/C/C=C/C/C=C/CCCCCCCC(=O)OCC
active: Potency [9] 50.1 µM | Potency [10] 39.8 µM | Potency [11] 39.8 µM | Potency [13] 39.8 µM
inactive: Potency [17]

Reference: PubChem BioAssay (NCATS)
